These results are taken from PubChem BioAssay (EPA / NIEHS).

The source made the active and inactive calls. Rule for the calls: active = hit-call score of the fitted dose curve at least 0.9, where 1 is the maximum; inactive = score below 0.9.

Test [1] can be described thus: ATG_ISRE_CIS: Attagene CIS-FACTORIAL HepG2 Assay for human Interferon Regulatory Factor 1 (IRF1) binding to an Interferon-Stimulated Response Element (ISRE) (AID 2282948). To be noted: HepG2 ISRE cis-reporter (Attagene), mRNA transcription readout; actives raise or lower the signal. In short, it runs like this:
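Multiplexed mRNA reporter readout in human liver HepG2 cells: cis-element-driven reporters transfected, compound added for 24 h, transcripts amplified, fluorescently labelled and sized by capillary electrophoresis; curve fitting bidirectional against DMSO.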

The nature of test [2]: ATG_M_32_CIS: Attagene CIS-FACTORIAL HepG2 Assay for M32 Transcription Factor (Internal Marker) (AID 2282949).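 Note: background control marker of the multiplexed CIS panel rather than a real target.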 To be noted: HepG2 Attagene cis-factorial M32 reporter, mRNA; actives raise or lower the signal. The procedure, abridged:
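HepG2 transfectants (cis-regulated reporter transcription units) dosed 24 h. Reporter mRNA by RT-PCR plus CE, analysed as gain or loss relative to DMSO.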

Test [3] in a line: ATG_M_06_CIS: Attagene CIS-FACTORIAL HepG2 Assay for M06 Transcription Factor (Internal Marker) (AID 2282950). To be noted: HepG2 Attagene CIS-FACTORIAL M06 internal marker reporter; actives raise or lower the signal. In short, it runs like this: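 Fluorescence-labelled RT-PCR products from cis-promoter reporter units, cut with HpaI and resolved by capillary electrophoresis, give the signal. Cells are human HepG2, dosed for 24 h. Serves as background control, fitted relative to DMSO.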

Test [4] has as its target Hypoxia-inducible factor 1-alpha (Homo sapiens) (UniProt Q16665). Description: ATG_HIF1a_CIS: Attagene CIS-FACTORIAL HepG2 Assay for human Hypoxia Inducible Factor 1 (HIF1A) (AID 2282951). To be noted: HepG2 Attagene cis-factorial HIF1a reporter transcription; actives raise or lower the signal. The procedure, abridged: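 Measures endogenous transcription-factor activity through cis-regulated reporter mRNA in HepG2. Cells dosed 24 h; transcripts quantified by RT-PCR with 6-FAM-labelled products separated by capillary electrophoresis; DMSO serves as negative control.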

Test [5] concerns the target Hepatocyte nuclear factor 6 (Homo sapiens) (UniProt Q9UBC0). Nature of the test: ATG_HNF6_CIS: Attagene CIS-FACTORIAL HepG2 Assay for human Hepatocyte Nuclear Factor 6 (HNF6) (AID 2282952). To be noted: HepG2 Attagene cis-factorial HNF6 reporter transcription; actives raise or lower the signal. In short, it runs like this:
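Endogenous factor activity read in transiently transfected HepG2 via promoter-regulated reporter transcripts. RNA harvested 24 h post-dosing, reverse-transcribed, PCR-amplified, FAM-labelled, HpaI-digested and resolved by capillary electrophoresis; fitted in both directions against DMSO.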

Test [6] concerns the target Heat shock factor protein 1 (Homo sapiens) (UniProt Q00613). Nature of the test: ATG_HSE_CIS: Attagene CIS-FACTORIAL HepG2 Assay for human Heat Shock Transcription Factor 1 (HSE) (AID 2282953). To be noted: HepG2 HSE cis-reporter, Attagene RNA transcription; actives raise or lower the signal. In short, it runs like this:
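After a 24 h incubation with test chemical, transfected HepG2 cells were harvested for RNA; reporter transcripts were measured by RT-PCR and capillary electrophoresis. Values reflect gain or loss of signal relative to DMSO.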

The nature of test [7]: ATG_MRE_CIS: Attagene CIS-FACTORIAL HepG2 Assay for human Metal Responsive Element (MRE) (AID 2282954). To be noted: HepG2 MRE cis-reporter transcription, Attagene multiplex; actives raise or lower the signal. The procedure, abridged:
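Endogenous MRE-dependent transcription read as reporter mRNA in transiently transfected human HepG2 cells at 24 h. RNA reverse-transcribed, PCR-amplified, labelled and resolved by capillary electrophoresis; gain or loss relative to DMSO.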

Test [8] addresses Paired box protein Pax-6 (Homo sapiens) (UniProt P26367). Description: ATG_Pax6_CIS: Attagene CIS-FACTORIAL HepG2 Assay for human Paired Box 6 (PAX6) (AID 2282956). To be noted: HepG2 CIS-FACTORIAL PAX6 reporter transcription, RNA readout; actives raise or lower the signal. In short, it runs like this:
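Fluorescent RT-PCR products separated by capillary electrophoresis report PAX6-linked promoter mRNA in HepG2 cells 24 h post-dose. Curves fitted bidirectionally, DMSO as negative control.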

Test [9] is described as follows: ATG_PXRE_CIS: Attagene CIS-FACTORIAL HepG2 Assay for human Pregnane X Receptor Element (PXRE) (AID 2282957). To be noted: HepG2 Attagene CIS-FACTORIAL PXRE reporter, mRNA; actives raise or lower the signal. The procedure, abridged:
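Reporter transcripts under endogenous PXR-responsive cis-regulation quantified from total RNA of transfected HepG2 cells 24 h post-dosing, via RT-PCR with fluorescent primer extension and capillary electrophoresis. Gain or loss of signal fitted against DMSO baseline.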

Test [10] can be described thus: ATG_Sox_CIS: Attagene CIS-FACTORIAL HepG2 Assay for human SRY-box transcription factor (SOX) (AID 2282960). To be noted: HepG2 Attagene cis-factorial SOX reporter, mRNA; actives raise or lower the signal. In short, it runs like this:
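Transient MRTU transfection of HepG2; 24 h compound incubation; TriZol RNA, oligo(dT) RT, PCR, 6-FAM primer extension, HpaI cut, CE. Bidirectional fit, DMSO = baseline.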

Test [11] concerns the target Transcription factor Sp1 (Homo sapiens) (UniProt P08047). Nature of the test: ATG_Sp1_CIS: Attagene CIS-FACTORIAL HepG2 Assay for human Specificity Protein 1 (Sp1) (AID 2282961). To be noted: HepG2 Sp1 cis-reporter transcription, actives raise or lower the signal. The procedure, abridged:
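Endogenous Sp1 activity was gauged in human liver HepG2 cells bearing transfected reporter units under a cis-regulating promoter. After 24 h dosing, reporter mRNA was quantified by RT-PCR with capillary electrophoresis, and activity fitted bidirectionally versus DMSO.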

The nature of test [12]: ATG_SREBP_CIS: Attagene CIS-FACTORIAL HepG2 Assay for human Sterol Regulatory Element Binding (SREBP) (AID 2282962). To be noted: HepG2 Attagene cis-factorial SREBP reporter, mRNA; actives raise or lower the signal. The procedure, abridged: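 Endogenous factor activity is measured in HepG2 through multiplexed reporter units under cis-element control. Following a 24 h incubation, reporter transcripts are reverse-transcribed, PCR-amplified and sized by capillary electrophoresis; activity is fitted in both directions relative to DMSO.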

The target of test [13] is Signal transducer and activator of transcription 3 (Homo sapiens) (UniProt P40763). Nature of the test: ATG_STAT3_CIS: Attagene CIS-FACTORIAL HepG2 Assay for human Signal Transducer and Activator of Transcription 3 (STAT3) (AID 2282963). To be noted: HepG2, Attagene cis-factorial STAT3 reporter transcription; actives raise or lower the signal. The procedure, abridged: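 Readout is reporter transcript quantified by RT-PCR and capillary electrophoresis, with 6-FAM primer extension and HpaI digestion. Total RNA is taken 24 h after dosing transiently transfected HepG2 carrying cis-regulated reporter units. Bidirectional fit against DMSO.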

Test [14] can be described thus: ATG_TA_CIS: Attagene CIS-FACTORIAL HepG2 Assay for human TA Basal Promoter (AID 2282964). To be noted: HepG2 Attagene CIS-factorial TA basal promoter reporter; actives raise or lower the signal. The procedure, abridged: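 Multiplexed mRNA reporter assay, HepG2, 24 h. Reporter cDNA amplified, 6-FAM primer-extended, HpaI-cut, CE-sized; DMSO = negative control and baseline.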

Test [15] in a line: ATG_TCF_b_cat_CIS: Attagene CIS-FACTORIAL HepG2 Assay for human T-Cell-Factor with beta-catenin (TCF/b-cat) (AID 2282965). To be noted: HepG2 TCF/beta-catenin cis-reporter transcription, actives raise or lower the signal. In short, it runs like this: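 Measured: reporter mRNA in HepG2 transiently transfected with cis-promoter reporter units, 24 h after chemical addition. Fitting was bidirectional, DMSO as negative control.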

Test [16] can be described thus: ATG_GRE_CIS: Attagene CIS-FACTORIAL HepG2 Assay for human Glucocorticoid Response Elements (GRE) (AID 2282947). To be noted: HepG2 GRE cis-reporter, Attagene multiplex mRNA; actives raise or lower the signal. The procedure, abridged: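 Reporter transcripts read by RT-PCR with capillary electrophoresis fluorescence after a 24 h chemical exposure of HepG2 cells transiently transfected with multiple cis-element reporter units. Gain or loss fitted against DMSO.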

A short description of test [17]: ATG_PBREM_CIS: Attagene CIS-FACTORIAL HepG2 Assay for human Phenobarbital-responsive Enhancer Module (PBREM) (AID 2282955). To be noted: HepG2 PBREM cis-reporter, Attagene multiplexed transcription; actives raise or lower the signal. In short, it runs like this: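 Fluorescence of labelled reporter cDNA fragments, resolved by capillary electrophoresis, gives mRNA induction in transfected HepG2 cells treated for 24 h; DMSO serves as negative control and baseline.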

Test [18] is described as follows: ATG_RORE_CIS: Attagene CIS-FACTORIAL HepG2 Assay for human RAR-related Orphan Receptor Element (RORE) (AID 2282959). To be noted: HepG2 Attagene cis-factorial RORE reporter, mRNA; actives raise or lower the signal. The procedure, abridged: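 Cells were HepG2 carrying transfected cis-regulated reporter constructs, dosed for 24 hours. Total RNA was reverse-transcribed and reporter cDNA amplified, fluorescently labeled and sized by capillary electrophoresis. Activity was fitted bidirectionally relative to DMSO.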

The nature of test [19]: ATG_PPRE_CIS: Attagene CIS-FACTORIAL HepG2 Assay for human Peroxisome Proliferator-activated Response Element (PPRE) (AID 2282958). To be noted: HepG2 PPRE cis-element reporter, Attagene transcription factor profiling; actives raise or lower the signal. In short, it runs like this: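 Cells are first transfected transiently with the multiplexed reporter library, then dosed for 24 h. Total RNA is reverse-transcribed, amplified, fluorescently end-labeled and HpaI-cut before capillary electrophoresis; activity is fitted bidirectionally against DMSO controls.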

Chain of Signal transducer and activator of transcription 3 (Homo sapiens) (P40763 whole entry, looked up): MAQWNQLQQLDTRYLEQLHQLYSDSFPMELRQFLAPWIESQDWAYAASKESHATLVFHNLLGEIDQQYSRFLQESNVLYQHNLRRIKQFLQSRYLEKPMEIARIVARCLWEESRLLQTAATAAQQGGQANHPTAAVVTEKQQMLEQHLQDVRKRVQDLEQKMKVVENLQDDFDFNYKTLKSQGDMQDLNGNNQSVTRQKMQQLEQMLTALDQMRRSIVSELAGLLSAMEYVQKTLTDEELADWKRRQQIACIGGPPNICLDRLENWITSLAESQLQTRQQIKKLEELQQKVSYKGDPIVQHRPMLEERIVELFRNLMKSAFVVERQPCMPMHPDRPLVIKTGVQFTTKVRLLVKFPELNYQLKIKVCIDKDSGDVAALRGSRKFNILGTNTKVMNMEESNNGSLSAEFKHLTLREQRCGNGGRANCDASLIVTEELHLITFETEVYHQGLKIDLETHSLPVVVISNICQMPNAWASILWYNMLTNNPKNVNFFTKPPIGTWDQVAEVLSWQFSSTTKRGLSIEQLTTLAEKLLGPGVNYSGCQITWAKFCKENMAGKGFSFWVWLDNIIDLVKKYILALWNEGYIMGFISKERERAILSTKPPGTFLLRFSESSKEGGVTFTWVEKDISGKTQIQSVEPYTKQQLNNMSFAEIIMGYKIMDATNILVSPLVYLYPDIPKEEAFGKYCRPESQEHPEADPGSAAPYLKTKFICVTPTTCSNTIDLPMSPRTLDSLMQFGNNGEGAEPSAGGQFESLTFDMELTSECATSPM
Chain of Transcription factor Sp1 (Homo sapiens) (P08047 whole entry, looked up): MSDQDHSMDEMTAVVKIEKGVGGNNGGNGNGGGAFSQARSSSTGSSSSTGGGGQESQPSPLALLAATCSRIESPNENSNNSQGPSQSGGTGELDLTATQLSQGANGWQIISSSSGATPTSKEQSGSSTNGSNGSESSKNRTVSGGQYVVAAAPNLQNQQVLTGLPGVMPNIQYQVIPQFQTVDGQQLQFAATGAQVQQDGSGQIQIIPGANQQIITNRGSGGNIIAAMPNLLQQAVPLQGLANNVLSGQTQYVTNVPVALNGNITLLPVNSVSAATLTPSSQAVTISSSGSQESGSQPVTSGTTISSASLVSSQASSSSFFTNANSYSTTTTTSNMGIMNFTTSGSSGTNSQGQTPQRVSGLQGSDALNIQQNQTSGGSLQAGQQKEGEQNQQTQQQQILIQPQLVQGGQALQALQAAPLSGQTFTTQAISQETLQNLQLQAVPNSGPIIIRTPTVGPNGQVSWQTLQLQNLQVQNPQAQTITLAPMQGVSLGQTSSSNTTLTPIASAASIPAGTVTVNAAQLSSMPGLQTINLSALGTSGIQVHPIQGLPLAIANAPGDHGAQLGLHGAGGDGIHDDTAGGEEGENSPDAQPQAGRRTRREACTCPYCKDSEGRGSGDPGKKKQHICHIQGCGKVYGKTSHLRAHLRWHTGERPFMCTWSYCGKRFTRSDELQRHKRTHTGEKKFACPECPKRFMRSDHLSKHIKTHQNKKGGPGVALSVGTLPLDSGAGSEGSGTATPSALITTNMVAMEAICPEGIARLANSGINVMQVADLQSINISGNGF
Chain of Heat shock factor protein 1 (Homo sapiens) (Q00613 whole entry, looked up): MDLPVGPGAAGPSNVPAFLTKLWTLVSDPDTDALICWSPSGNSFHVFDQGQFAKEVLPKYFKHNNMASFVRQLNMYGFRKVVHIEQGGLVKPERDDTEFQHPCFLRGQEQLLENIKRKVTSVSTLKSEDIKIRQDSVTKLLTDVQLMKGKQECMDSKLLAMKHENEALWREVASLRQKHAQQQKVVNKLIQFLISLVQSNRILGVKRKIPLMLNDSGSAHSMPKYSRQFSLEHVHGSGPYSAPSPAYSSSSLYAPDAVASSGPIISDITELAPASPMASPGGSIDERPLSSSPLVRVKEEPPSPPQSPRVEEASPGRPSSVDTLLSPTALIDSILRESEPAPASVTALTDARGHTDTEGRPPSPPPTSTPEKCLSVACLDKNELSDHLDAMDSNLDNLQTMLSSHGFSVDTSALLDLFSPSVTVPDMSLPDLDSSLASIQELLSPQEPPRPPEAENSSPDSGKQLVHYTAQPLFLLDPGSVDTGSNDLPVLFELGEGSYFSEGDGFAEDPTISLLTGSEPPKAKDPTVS
Chain of Hypoxia-inducible factor 1-alpha (Homo sapiens) (Q16665 whole entry, looked up): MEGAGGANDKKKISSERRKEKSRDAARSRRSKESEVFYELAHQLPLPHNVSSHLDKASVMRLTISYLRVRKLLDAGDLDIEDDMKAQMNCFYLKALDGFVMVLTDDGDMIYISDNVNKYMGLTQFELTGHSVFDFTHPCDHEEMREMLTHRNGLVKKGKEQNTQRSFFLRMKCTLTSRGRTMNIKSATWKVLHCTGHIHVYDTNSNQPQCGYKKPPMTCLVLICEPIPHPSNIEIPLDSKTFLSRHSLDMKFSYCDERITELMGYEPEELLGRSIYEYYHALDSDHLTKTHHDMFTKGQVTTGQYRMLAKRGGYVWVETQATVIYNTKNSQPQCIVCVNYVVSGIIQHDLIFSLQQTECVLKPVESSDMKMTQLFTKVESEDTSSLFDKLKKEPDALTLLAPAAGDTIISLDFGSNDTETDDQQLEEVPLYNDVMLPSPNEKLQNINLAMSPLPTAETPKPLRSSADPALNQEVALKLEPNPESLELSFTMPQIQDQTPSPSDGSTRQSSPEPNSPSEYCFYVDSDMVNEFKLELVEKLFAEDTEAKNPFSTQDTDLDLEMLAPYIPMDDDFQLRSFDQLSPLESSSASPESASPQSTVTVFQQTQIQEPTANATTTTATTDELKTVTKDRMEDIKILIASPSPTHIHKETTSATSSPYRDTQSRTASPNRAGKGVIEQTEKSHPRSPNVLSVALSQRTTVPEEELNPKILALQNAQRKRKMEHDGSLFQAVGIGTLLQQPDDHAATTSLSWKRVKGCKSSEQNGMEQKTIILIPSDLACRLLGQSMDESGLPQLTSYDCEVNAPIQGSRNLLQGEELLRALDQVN
Chain of Paired box protein Pax-6 (Homo sapiens) (P26367 whole entry, looked up): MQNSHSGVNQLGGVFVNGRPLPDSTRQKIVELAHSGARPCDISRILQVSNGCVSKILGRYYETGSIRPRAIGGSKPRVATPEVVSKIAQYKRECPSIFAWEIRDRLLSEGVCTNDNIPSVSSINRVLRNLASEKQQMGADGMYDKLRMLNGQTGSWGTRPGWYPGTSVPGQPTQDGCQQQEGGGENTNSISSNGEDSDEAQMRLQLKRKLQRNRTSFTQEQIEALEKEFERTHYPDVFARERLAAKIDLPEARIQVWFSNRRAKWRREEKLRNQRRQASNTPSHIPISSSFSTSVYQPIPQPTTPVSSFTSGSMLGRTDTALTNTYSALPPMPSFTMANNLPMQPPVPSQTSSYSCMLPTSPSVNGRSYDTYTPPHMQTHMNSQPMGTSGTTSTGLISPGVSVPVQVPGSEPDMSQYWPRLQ
Chain of Hepatocyte nuclear factor 6 (Homo sapiens) (Q9UBC0 whole entry, looked up): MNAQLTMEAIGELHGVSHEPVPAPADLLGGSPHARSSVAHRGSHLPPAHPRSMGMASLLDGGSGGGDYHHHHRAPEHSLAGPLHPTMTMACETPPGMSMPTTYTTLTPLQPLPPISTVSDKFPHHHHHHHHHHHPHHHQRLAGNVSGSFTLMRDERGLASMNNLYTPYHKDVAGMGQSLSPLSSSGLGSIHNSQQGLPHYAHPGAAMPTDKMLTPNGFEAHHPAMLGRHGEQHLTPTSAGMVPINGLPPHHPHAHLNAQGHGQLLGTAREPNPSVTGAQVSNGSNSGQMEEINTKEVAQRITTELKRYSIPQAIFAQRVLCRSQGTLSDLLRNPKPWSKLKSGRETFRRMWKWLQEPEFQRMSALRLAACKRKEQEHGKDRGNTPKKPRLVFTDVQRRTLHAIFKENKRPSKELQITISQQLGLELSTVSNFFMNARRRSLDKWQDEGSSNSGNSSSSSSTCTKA

With `CC/C=C\CCOC(=O)CC`, the compound was called inactive in test [1], in [2], in test [3], in test [4], in test [5] and in test [6]. Moreover, the compound was called inactive in [7], in test [8], in test [9], in test [10], in test [11] and in test [12]. The outcome in test [13], in [14] and in test [15] was inactive.
By AC50 is commonly meant the concentration giving half of the maximal activity seen. On to `CN(C)CCOc1ccc(/C(=C(/CCCl)c2ccccc2)c2ccccc2)cc1`, for which the outcome in test [16], in [2], in test [3], in test [4], in [5] and in [6] was inactive. For the same compound, the call in [7], in test [17], in test [18], in test [10], in [11] and in test [12] was inactive. The call in [13], in [14] and in [15] was inactive. The concentration at half-maximal activity (AC50) in test [9] is 1.18 µM (active).
Regarding `Nc1ccn([C@H]2CS[C@@H](CO)O2)c(=O)n1`, the compound was classed as inactive in test [1], in [2], in test [3], in test [4], in [5] and in test [6]. Also, the outcome in test [7], in test [17], in test [8], in [9], in test [19] and in test [18] was inactive. For the same compound, the result in [10], in test [11], in test [12], in [13], in test [14] and in test [15] was inactive.
In the case of `CC=Cc1ccc(OCC)c(O)c1`, the compound was classed as inactive in test [16], in test [2], in [5], in test [6], in test [7] and in test [17]. Also, the compound was called inactive in test [8], in test [19], in test [18], in test [10], in [11] and in [12]. For the same compound, the result in [13], in [14] and in [15] was inactive. Moreover, in [9], the AC50 was 65.8 µM (active).
For the compound `CN1C(=O)c2ccccc2C1=O`, the outcome in test [16], in [2], in test [3], in test [5], in [6] and in [7] was inactive. Further, the outcome in [17], in test [8], in test [9], in test [19], in [18] and in test [11] was inactive. In addition, the compound was classed as inactive in test [12], in test [13], in [14] and in [15].
As to `CC1(C)O[C@@H]2[C@@H](CO[C@@]3(COS(N)(=O)=O)OC(C)(C)O[C@@H]23)O1`, the compound was called inactive in test [1], in [2], in test [3], in test [4], in test [5] and in [6]. The result in [7], in test [17], in [8], in [18], in [11] and in test [12] was inactive. Besides, the outcome in test [13], in test [14] and in test [15] was inactive. The AC50 in test [9] is 57.9 µM (active).
As for `CCOc1ccc(NC(=O)CC(C)=O)cc1`, the call in test [16], in test [3], in test [5], in test [6], in [7] and in test [17] was inactive. The compound was classed as inactive in test [8], in test [9], in test [18], in test [10], in test [11] and in [12]. Besides, the outcome in test [13], in [14] and in test [15] was inactive. In addition, in test [4], the half-maximal activity concentration (AC50) is 30.4 µM (active).
For the compound `CS(=O)(=O)OCCCCOS(C)(=O)=O`, the compound was classed as inactive in [1], in test [2], in [3], in [4], in [5] and in [7]. In addition, the call in [8], in test [19], in test [18], in test [10], in test [11] and in test [12] was inactive. In addition, the compound was classed as inactive in [13], in [14] and in test [15]. For the same compound, the AC50 in test [9] was 55.8 µM (active).
